From PubChem BioAssay
Shown are actives, neighbours in structure and some others; about 9.4% of the full set was active somewhere.
AMA1 RON2 block: AMA1-RON2 (P. falciparum) interaction inhibition | 360,000 compounds, 0.2% hits | AlphaScreen AMA1-biotinylated RON2 peptide binding | Potency, µM (titrated, usually from 58.2 µM), inactives show at the highest dose activity change, negative = inhibition, usual class: inhibitors | AID 720542;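 also: 0% = vehicle wells and -100% = peptide control; nearly all actives have a fitted effect of over 45% in size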
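AMA1 (3D7) with his tag at 25 nM final met compounds first, then biotinylated RON2 peptide at 25 nM; detection used donor plus acceptor beads, 10 µg/mL apiece, read by AlphaScreen after 30 min at room temperature.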
Pf growth 96h: P. falciparum growth inhibition at 96 hours; P. falciparum luciferase reporter growth, 96 h; Potency, µM (doses to about 28.7 µM), for inactives: at the highest dose activity change, negative = inhibition, hits mostly inhibitors; 320,000 compounds, 6.9% hits; AID 504834; also: % is scaled to controls: 0 for no effect and ±100 for the full control effect
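Erythrocytes infected with luciferase-expressing P. falciparum were dispensed at 2% hematocrit and 0.05% parasitemia (final), then incubated with compounds 96 hours at 37 C in 5% CO2. Luminescence after detection reagent addition reported growth.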
SARS PLpro yeast: inhibitors of SARS-CoV papain-like protease in yeast; S. cerevisiae expressing SARS-CoV PLpro, growth rescue; Potency, µM (titrated, usually from 32.9 µM), for the others: top-dose activity, positive = growth rescue, hits mostly activators; 330,000 compounds, 0.19% hits; AID 485353; calls by dose curve; also: 0% is about no effect; nearly all actives have a fitted effect of over 55% in size
Pf growth 48h: P. falciparum growth inhibition at 48 hours (one generation) | 310,000 compounds, 5.9% hits | P. falciparum luciferase growth in erythrocytes, 48 h | Potency, µM (doses to about 28.7 µM), for the others: at the highest dose activity change, negative = inhibition, most hits filed as inhibitors; also: % is scaled to controls: 0 for no effect and ±100 for the full control effect
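Read-out is firefly luciferase luminescence from an integrated reporter in P. falciparum, so falling signal marks reduced parasite growth. Infected erythrocytes were at 2% hematocrit and 0.1% parasitemia (final) in Albumax-supplemented RPMI 1640.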
* = called active by the depositor; ! = a repeat was not active; [ ] = remark or other dose. Unless noted, calls follow the shape of the dose curve; as a rule, active = well fitted curve in the direction sought with a large enough effect; inconclusive = small, poorly fitted or top-dose-only effect, or another doubt; inactive = no such curve, though single readings can be large; an effect the other way counts as inactive or inconclusive. Potency is read from the fitted curve at half-maximal effect.

How did COc1ccc(CCNC(=O)c2cn(C)c3ccc(S(=O)(=O)N4CCOCC4)cc3c2=O)cc1OC do in these assays?
AMA1 RON2 block: 0.0%; Pf growth 96h: 10.5%; SARS PLpro yeast: 1.3%; Pf growth 48h: 13.1µM*

How did O=C(Nc1ccc(C(=O)O)cc1)/C(=C\c1ccco1)NC(=O)c1ccccc1 do in these assays?
AMA1 RON2 block: -4.6%; Pf growth 96h: 9.28µM*; SARS PLpro yeast: 0.8%; Pf growth 48h: -7.7%

What do the screens show for `COc1ccccc1NC(=O)C1CCC(CNc2c(N3CCCCC3)c(=O)c2=O)CC1` (stereo not drawn)?
AMA1 RON2 block: -7.3%; Pf growth 96h: 0.1%; SARS PLpro yeast: -0.9%; Pf growth 48h: 33.9%

How did CCC1CCCCN1S(=O)(=O)c1ccc(NC(=O)c2cccnc2)cc1 (stereo not drawn) do in these assays?
AMA1 RON2 block: -6.7%; Pf growth 96h: 25.8%; SARS PLpro yeast: 3.9%; Pf growth 48h: 3.6%

Results for COc1ccc(Cc2nnc(NC(=O)c3cc(OC)cc(OC)c3)s2)cc1 ?
AMA1 RON2 block: -1.5%; Pf growth 96h: inconclusive; SARS PLpro yeast: -4.3%; Pf growth 48h: -22.9%

Results for COc1ccccc1C(=O)N1CCN(C(=O)[C@H]2O[C@@H](n3cnc4c(N)ncnc43)[C@H](O)[C@@H]2O)CC1 ?
AMA1 RON2 block: -11.0%

What do the screens show for `COc1cccc(OC)c1C(=O)NC(C)C12CC3CC(CC(C3)C1)C2` (stereo not drawn)?
AMA1 RON2 block: -14.1%; Pf growth 96h: inconclusive; SARS PLpro yeast: -39.7%

How did COc1ccc(S(=O)(=O)N2CCN(c3ccccn3)CC2)c(OC)c1 do in these assays?
AMA1 RON2 block: 7.4%; Pf growth 96h: 4.65µM*; SARS PLpro yeast: -1.4%; Pf growth 48h: 15.7%

How did COC(=O)CN1C(=O)COc2ccc(S(=O)(=O)N3CCOCC3)cc21 do in these assays?
AMA1 RON2 block: -4.9%; Pf growth 96h: 9.28µM*; SARS PLpro yeast: 5.2%; Pf growth 48h: -14.0%

What do the screens show for `COC(=O)c1cc(C(=O)c2cc(F)ccc2O)cn2c(=O)c3c(C)c(C)sc3nc12`?
AMA1 RON2 block: -10.3%; Pf growth 96h: 2.62µM*; SARS PLpro yeast: -0.8%; Pf growth 48h: 2.08µM*

Results for OCCNc1nc(Nc2ccccc2)nc(Nc2ccccc2)n1 ?
AMA1 RON2 block: -1.5%; Pf growth 96h: 25.6%; SARS PLpro yeast: 1.7%; Pf growth 48h: -4.5%

What do the screens show for `Cc1ccc(-c2cn(-c3ccccc3)c3[n+]2CCCS3)cc1`?
AMA1 RON2 block: 5.7%; Pf growth 96h: 0.37µM*!; SARS PLpro yeast: 2.0%; Pf growth 48h: 1.04µM*

What do the screens show for `O=C(c1ccc(S(=O)(=O)Cc2ccccc2F)c([N+](=O)[O-])c1)N1CCCCCC1`?
AMA1 RON2 block: -10.7%; Pf growth 96h: inconclusive; SARS PLpro yeast: 4.4%; Pf growth 48h: inconclusive

How did COCc1cc(=O)n2[nH]c(C(F)(F)F)nc2n1 do in these assays?
AMA1 RON2 block: 6.9%; Pf growth 96h: inconclusive; SARS PLpro yeast: 9.7%

What do the screens show for `O=C(N/N=C/c1cn(-c2ccccc2)nc1-c1cc2ccccc2o1)c1ccccc1Br`?
AMA1 RON2 block: -15.4%; Pf growth 96h: -45.1%; SARS PLpro yeast: 27.2%; Pf growth 48h: -52.0%

What do the screens show for `COc1ccc(CCNC(=O)c2noc3c2CCCC3)cc1OC`?
AMA1 RON2 block: -4.8%; Pf growth 96h: inconclusive; SARS PLpro yeast: -1.5%; Pf growth 48h: -21.1%

How did CCn1c(SCC(=O)Nc2nc3ccccc3s2)nnc1-c1ccc(Br)cc1 do in these assays?
AMA1 RON2 block: -7.7%; Pf growth 96h: -7.2%; SARS PLpro yeast: 4.2%

How did Cc1cc(C(=O)NCc2ccc3c(c2)OCO3)c(C)o1 do in these assays?
AMA1 RON2 block: -5.5%; Pf growth 96h: 38.7%; SARS PLpro yeast: -1.4%; Pf growth 48h: 10.8%

What do the screens show for `Cc1c(C(=O)Nc2ccc(S(=O)(=O)N(C)C3CCN(C)CC3)cc2)oc2c(Cl)cccc12`?
AMA1 RON2 block: -7.3%; Pf growth 96h: 2.62µM*; Pf growth 48h: 2.94µM*

Results for CC[C@H](C)Cc1cn([C@@H](CCCN=C(NC(=O)OC(C)(C)C)NC(=O)OC(C)(C)C)C(=O)NCCCCCCCCCCC(=O)N2CCN(C(=O)OC(C)(C)C)CC2)nn1 ?
AMA1 RON2 block: -27.0%; Pf growth 96h: 1.47µM*; SARS PLpro yeast: 0.4%; Pf growth 48h: 1.04µM*

What do the screens show for `CCCCn1c(=NC(=O)c2ccco2)c(C(=O)OCC)cc2c(=O)n3ccccc3nc21`?
AMA1 RON2 block: 9.1%; SARS PLpro yeast: 5.3%; Pf growth 48h: inconclusive

What do the screens show for `CCc1cc(C(=O)N2CCN(S(=O)(=O)c3ccc(Cl)cc3)CC2)sc1C`?
AMA1 RON2 block: -2.2%; Pf growth 96h: 9.28µM*; SARS PLpro yeast: 2.6%; Pf growth 48h: 9.28µM*

What do the screens show for `COC(=O)c1cc2sc(Cl)cc2n1CC(=O)N1CCCc2ccccc21`?
AMA1 RON2 block: -2.1%; Pf growth 96h: 20.6%; SARS PLpro yeast: -2.0%; Pf growth 48h: 10.4µM*

How did CCCSc1nc2sc3c(c2c(=O)[nH]1)CCN(Cc1ccccc1)C3 do in these assays?
AMA1 RON2 block: -4.4%; Pf growth 96h: 4.15µM*; Pf growth 48h: inconclusive

How did O=C(NCC(c1cccs1)N1CCOCC1)c1cn(-c2ccccc2)nc1-c1ccccc1 (stereo not drawn) do in these assays?
AMA1 RON2 block: -12.0%; Pf growth 96h: 13.1µM*; SARS PLpro yeast: 2.1%; Pf growth 48h: inconclusive

How did O=C(COc1ccc(Br)cc1)Nc1ccc2c(c1)C(=O)NC2=O do in these assays?
AMA1 RON2 block: 10.3%; Pf growth 96h: 3.1%; SARS PLpro yeast: -1.3%; Pf growth 48h: -4.4%

Results for COc1ccccc1CC(=O)Nc1cccc(C(=O)NN2C(=O)c3ccccc3C2=O)c1 ?
AMA1 RON2 block: 12.3%; Pf growth 96h: 9.28µM*; SARS PLpro yeast: 19.6%; Pf growth 48h: -2.3%

How did O=C(C1=C[C@@H](c2coc3ccccc3c2=O)C[C@@H](OCCCCO)O1)N1CCOCC1 do in these assays?
AMA1 RON2 block: -1.2%; Pf growth 96h: inconclusive; SARS PLpro yeast: -1.6%; Pf growth 48h: inconclusive

Results for FC(F)(F)c1cc(NCc2cccs2)n2ncnc2n1 ?
AMA1 RON2 block: 1.4%; Pf growth 96h: 51.0%; SARS PLpro yeast: 15.6%; Pf growth 48h: 20.6%

What do the screens show for `Cc1cccc(CCNC(=O)COc2cc(=O)n(C)c3ccccc23)c1`?
AMA1 RON2 block: 0.4%; Pf growth 96h: 10.4µM*; SARS PLpro yeast: -1.3%; Pf growth 48h: -11.4%

How did O=C(Nc1ccc(O)c(-c2nc3ccccc3o2)c1)C1(c2ccc(Cl)cc2)CCCC1 do in these assays?
AMA1 RON2 block: 68.4%[11.6 µM]; Pf growth 96h: inconclusive; SARS PLpro yeast: -3.5%; Pf growth 48h: 2.33µM*

What do the screens show for `COc1ccc(-c2csc(NC(=O)CCNC(=O)c3ccco3)n2)cc1OC`?
AMA1 RON2 block: -4.7%; Pf growth 96h: inconclusive; SARS PLpro yeast: -0.1%; Pf growth 48h: 11.7µM*

What do the screens show for `Cc1ccc(CNC(=O)CN2C(=O)COc3ccc(C)cc32)cc1`?
AMA1 RON2 block: 9.0%; Pf growth 96h: 1.8%; SARS PLpro yeast: 2.1%; Pf growth 48h: 19.5%

Results for CCOc1ccccc1NC(=O)c1ccc(Cl)c(NC(=O)CC(c2ccccc2)c2ccccc2)c1 ?
AMA1 RON2 block: 0.0%; Pf growth 96h: 9.28µM*; SARS PLpro yeast: 3.1%; Pf growth 48h: inconclusive

What do the screens show for `O=S(=O)(c1cccc(C(F)(F)F)c1)N1CCN(c2nnnn2-c2ccccc2)CC1`?
AMA1 RON2 block: 20.6%; Pf growth 96h: 8.28µM*; SARS PLpro yeast: 4.3%; Pf growth 48h: -1.8%
